In all, about 4,500 sequences were measured (“median log2 fold change of GCK-ALFA target abundance (FLAG IP / Myc IP barcode read proportion)”: median about 0.078, lowest 2% from about -0.6 on). This excerpt belongs to a sample that is enriched for the lowest values.
B1: GBRAP_26_5474 (protein)
chain: VEEEVEAALKEMEKLLKELLDPETAAAATASAFTIVEEAVEEMKKNAKDKEKLKKAAEKAVKEIAADLETLGVDADTRAKIVAKAKAELEKIVKAIEKEA
B2: GBRAP_160_4004 (protein)
chain: SEKIEKLIKEIEELVEETIEWMEGLSPEERLTLVRGTVGEIIQLAIESEEVSDESEEKIAELGDETIERVEENKDASLEVWKEILEEFLEKVKKILKEDE
B3: GBRAP_137_3676 (protein)
chain: SKVEIEIKEEDGLVEITVTVYDPEKAEETEEKLLDIAHEVGALAVAIKRNEDGSLEITIVVPEEKGEEAEKKVLELAKEYDEVIIKKEKDGKTEEEVIKK
B4: GBRAP_35_5582 (protein)
chain: DDVEIILETARDFAEAAIEALKGDDLEEAIRMTEAFVRAAELAIEDLKNDLEALKELAKLLEEVLKAAKEYASDNPEMQKNIERLEELLKRAKELAKKVE
B5: GBRAP_166_4971 (protein)
chain: MQEELVEEFKKYIDELAEKMKTANHEEKLELLAEAAEKLKELIEKGLSDEDLKELIEYLIKKAKEVGISTSEVYGALTIIADLNEEQIDILEEAIKKVEK
B6: GBRAP_106_2558 (protein)
chain: SKKETAEKIYKEMLEEAKKEIAEHEAWLAKHRSQLTPEEIRAINQYLRDYLVAKLLRKMIEAGIITKEEAKEILEEVRKRKDLDPLEALEYAGKLVLEKI
B7: GBRAP_78_6731 (protein)
chain: ELEKLLEEAIKVASEAAKLAVKQASNEVIAEIVEALSHLEEALELVEEGGEKEEILEELEKALEHLKEALKLLPESLTEIKKLLEEAIKLVEEAIKEVKK
B8: GBRAP_78_6654 (protein)
chain: EVEELIDKAMEHLDKAAKLTKKLDEESRNELLDLLVEAASHILLSEENGFDLEELKEALEYLKKALEYAKSLNTPVAKEIAEELEKAIEYLEKAIKLLEE
B9: GBRAP_52_6031 (protein)
chain: SRERMRALARELIDLVLAGRDDEARALAEELVATLSEEELRLLGEELARLTREAAPEDLDAYMRAAEIVADALEAAGYDEVLADDLLARVAAAAVENLAR
B10: GBRAP_52_6036 (protein)
chain: SRERMRRLAQEIVDLAKAGDLEGARALAREAVETLSEEELRLLGEELARLAREAAPEDLDAIMEVAFILADALVEGGYDEVLADDLLARVAAAAVENLQA
B11: GBRAP_196_5416 (protein)
chain: KYLEEIKELEKESEEEVKDIELSDWTIVVNFTPENLEEEAEKTAEIAKDLGNPEIVIVHDGTLEEMLEALKLLREKLKEKGVVSKISVDSRAREEAEEKA
B12: GBRAP_84_7000 (protein)
chain: MREEEIEKLVDYLAENSSLELLKKLYVYLLLKNDNKGATRLLSYLLEKDPEAAAEALDKATEAALEEKEEEVKKELLELAKKEGEEIYKKVKKLIELLEE
B13: GBRAP_160_4655 (protein)
chain: SAELEELLEKIREIFEEALEMMKGETHEQRVAIARVMKGDVILLLEESPSVSDETVDEVDEVMDELVETIEENPDWTDEEIEEKIDEALEEIEEILEEDF
B14: GBRAP_11_2732 (protein)
chain: KKEKLEEIRELAERLAELLQRLIEEGPEDEELRREAEEQLRKLEELVKEYGDEDLKKLVEIIREEWERAQEDPETAVEHLRNALAAARVLAGQVLLEIEE
B15: GBRAP_128_3559 (protein)
chain: SVEERVEKAKELLEKIKNSDVEEARKYAEELAKLLEEADEESLEAIVETILERLPELSVEHLDVLADVFRERIPEADPRTAEALAEIQVEALNEAEEKEE
B16: GBRAP_128_3586 (protein)
chain: SVEAVRAETRALMAAMKTADDATAKALATELAARFTTLSLEEAEAAAEVIEEELPGLSAEHLDILADALRAALPAMTPEKAELAADVLVAALNEAEEKDE
B17: GBRAP_166_4874 (protein)
chain: GLEELLEKARKEIRELLKKASEADDEERVELYIEIGEIIEELREAGAPKEAILELVREALKEAKELGLDVRLLAGIIINVTDFDEEEIDELDKIVEEVLK
B18: GBRAP_11_2667 (protein)
chain: KKEVYKKAAELAKELAKTVKKLIEEGIDNEELIKKAEELLKELKELAKKELDKASQKEVEVLEEIWKEAKEDKENSLKYWELLLAGARVLEGNFLLEYDE
B19: GBRAP_160_4272 (protein)
chain: SPEREELIEDIEEDREEILELVDKISPEEVRNFAVTSLGSHLLEAIDLGLVTDEQEDELMEIVDELEKELKEAENASKEEIKKIITEHYDKAIEILKKAK

target: GABARAP, O95166; test: median log2 fold change of GCK-ALFA target abundance (FLAG IP / Myc IP barcode read proportion) (log2 ratio); each designed protein is fused to an ALFA-tag nanobody in HEK293 cells to bring the named protein to FLAG-tagged glucokinase (GCK); Myc marks an untargeted standard; higher = target protein stabilised (more abundant); conditions: target protein: 3xFLAG-MCP-GCK-ALFA reporter; HEK293 landing pad (RPLP)
Summary of the method: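 HEK293 landing-pad cells received a recombined binder library fused to the ALFA nanobody and were induced with 2 μg mL^−1 doxycycline, then transfected with a plasmid encoding a FLAG-tagged target and a Myc-tagged standard. Lysates were collected after 48 h for anti-FLAG and anti-Myc immunoprecipitation, and the circular RNA barcodes were reverse transcribed, amplified and sequenced. Target abundance for each binder is the median log2 ratio of FLAG to Myc barcode read proportions. Barcodes had to reach a proportion of at least 10^−7 in both replicates, each binder needed at least 3 barcodes per replicate, a pseudocount of 10^−6 was applied, and the two replicates were pooled.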

Sequence of GABARAP, O95166 (O95166 whole entry, the tested form may be a part): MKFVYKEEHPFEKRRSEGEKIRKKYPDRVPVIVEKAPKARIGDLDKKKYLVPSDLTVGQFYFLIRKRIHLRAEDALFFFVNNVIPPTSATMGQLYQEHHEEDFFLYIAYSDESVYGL

| Binder | median log2 fold change |
| --- | --- |
| B1 | 0.241 |
| B2 | -0.827 |
| B3 | 0.249 |
| B4 | 0.182 |
| B5 | -0.0848 |
| B6 | -0.711 |
| B7 | 0.0787 |
| B8 | 0.0422 |
| B9 | -0.202 |
| B10 | -0.791 |
| B11 | 0.451 |
| B12 | 0.0601 |
| B13 | -0.612 |
| B14 | 0.303 |
| B15 | 0.095 |
| B16 | 0.296 |
| B17 | 0.0131 |
| B18 | -0.102 |
| B19 | 0.239 |

From the supplement of paper PMC12632987
